Assay outcomes from PubChem.
TDP1 cell noCPT: qHTS for Inhibitors of human tyrosyl-DNA phosphodiesterase 1 (TDP1): qHTS in cells in absence of CPT; Potency, µM (titrated, usually from 46.2 µM), inactives show at the highest dose activity change, negative = growth inhibition, actives largely listed as inhibitors; 420,000 tested, 15% active; DT40 Tdp1-/- hTDP1 cells, no CPT, ATP luminescence, 48 h; further: potency means the concentration at half of the fitted maximal effect; nearly all actives have a fitted effect of over 55% in size
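Camptothecin absent (DMSO only). Human TDP1-complemented DT40 knockout cells, 400 cells/well, 37 °C for minimum 48 hr; ATP measured via CellTiter-Glo, 30 min dark incubation, luminescence.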
TDP1 cell CPT: DT40-hTDP1 cell growth loss with CPT; chicken DT40 Tdp1-/-;hTDP1 cells + 20 nM CPT, ATP luminescence, 48 h; 420,000 tested, 12% active; AID 686979; Potency, µM (titrated, usually from 46.2 µM), for the others: at the highest dose activity change, negative = growth inhibition, actives largely listed as inhibitors; further: potency means the concentration at half of the fitted maximal effect; nearly all actives have a fitted effect of over 55% in size
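Chicken DT40 Tdp1-/- cells complemented with human TDP1, 400 cells/well, exposed to compounds plus 20 nM camptothecin for at least 48 h at 37 C; viability read as ATP content by CellTiter-Glo luminescence.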
ELG1 DNA repair: inhibitors of ELG1-dependent DNA repair in HEK293T cells. 330,000 tested, 2.3% active. Potency, µM (doses to about 46.1 µM), without a hit: top-dose activity change, negative = inhibition, hits mostly inhibitors. HEK293T ELG1-luciferase reporter, luminescence, 16 h; DNA damage induced by 5-fluorouridine. AID 504467; further: potency means the concentration at half of the fitted maximal effect; nearly all actives have a fitted effect of over 55% in size
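Luminescence from the luciferase reporter, measured 30 min after ONE-Glo reagent at room temperature, was the read-out. Beforehand, 2,000 cells per well were exposed for 16 hr at 37 °C to 5-fluorouridine together with compound or vehicle.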
HT1080 IDH1KD tx: toxicity to HT-1080 IDH1 knockdown cells (counter line) | Potency, µM (titrated, usually from 46.1 µM), for the others: at the highest dose activity, negative = toxicity, most hits filed as cytotoxic | 360,000 tested, 2% active | HT-1080 IDH1 knockdown viability, ATP luminescence, 48 h;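 further: potency means the concentration at half of the fitted maximal effect; 0% = DMSO wells and -100% = cell-free medium wells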
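Viability of IDH1-knockdown HT-1080 fibrosarcoma cells was assessed by CellTiter-Glo after 48 h at 37 °C with titrated compound; concentration-effect curves were classified by fit quality and response size.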
HT1080-NT tox: kills 2HG-producing HT-1080-NT fibrosarcoma cells; HT-1080-NT fibrosarcoma viability, CellTiter-Glo ATP luminescence, 48 h; Potency, µM (top dose mostly 46.1 µM), for inactives: at the top dose activity, negative = less viability, hits mostly cytotoxic; 360,000 tested, 1.6% active;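 further: NT is the 2HG producing partner of a matched IDH1 knockdown line; potency means the concentration at half of the fitted maximal effect; 0% = DMSO-treated cells and -100% = media-only wells without cells; nearly all actives have a fitted effect of over 55% in size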
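HT-1080-NT fibrosarcoma cells (2HG-overproducing), 750 cells/well in RPMI with 5% FBS, dosed after 2 h and incubated 48 h at 37C. CellTiter-Glo luminescence normalized to DMSO and no-cell wells; concentration-response curves fitted and classed.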
IL1B secr inh: inflammasome signaling inhibition, IL-1 beta readout. THP-1 LPS/ATP IL-1B secretion, AlphaLISA, 16 h; active compounds read low. activity change, % at 57.5 µM. 360,000 tested, 4.7% active; in the data active means activity change below about -50%; inconclusive means mostly about -30% to -49%
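Secreted IL-1B measured by AlphaLISA bead assay after 16 h compound exposure of THP-1 cells; compounds (final up to 57.5 uM) added 1 h before LPS (250 ng/mL) and ATP (1.25 mM) stimulation; lower signal means less secretion.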
An asterisk follows results filed as active; ? = inconclusive; / = no result shown; [ ] = remark or other dose. Only some compounds are listed: those with a hit (about 19% of all), similar ones and a draw of the others. Unless noted, the call rests on the fitted dose curve; in most records, active means well fitted curve in the direction sought with a large enough effect; inconclusive means small, poorly fitted or top-dose-only effect, or another doubt; inactive means no such curve, though single readings can be large; an effect the other way counts as inactive or inconclusive. Unless noted, on the % scale 0 is the no-effect control and ±100 the full control effect.

SMILES	TDP1 cell noCPT	TDP1 cell CPT	ELG1 DNA repair	HT1080 IDH1KD tx	HT1080-NT tox	IL1B secr inh
COc1ccc(-c2cc3nc(NCc4ccc(N(C)C)cc4)n(C)c(=O)c3s2)cc1OC	-24.9%	?	/	-6.0%	0.2%	25.6
C/C(CC(=O)Nc1ccc(Cl)cn1)=N\NC(=O)Cc1cccs1	-4.8%	0.4%	?	0.4%	-14.7%	26.3
CC(C)(C)C(=O)N1Cc2cc(N3CCCCC3)ccc2-n2nncc2C1	?	?	/	4.7%	9.2%	-4.6
COC(=O)c1c(C)[nH]c(C(=O)C(C)[N+]23CCN(CC2)CC3)c1C (configuration not stated)	-1.2%	3.4%	14.9%	6.3%	2.8%	15.1
Cc1ccc(S(=O)(=O)N(CC(=O)NCCSc2ccc(Cl)cc2)c2ccccc2C)cc1	23.1µM*	20.6µM*	/	/	/	/
Cc1cc(NC(=O)CCl)no1	18.4µM*	13µM*	?	?	?	-100.3*
COc1cc2c(cc1/C=C/[N+](=O)[O-])OCO2	2.31µM*	5.8µM*	?	8.2µM*	4.11µM*	-10.6
CN1C2CCC1CC(OC(c1ccccc1)c1ccc(Cl)cc1)C2 (configuration not stated)	4.73µM*	2.99µM*	/	/	/	/
Cc1ccc(OCCOc2cccc(C=C3C(=O)NC(=O)NC3=O)c2)c(C)c1	?	?	?	0.8%	-24.9%	2.4
O=P1(NCCCl)OCCC(OO)N1CCCl (configuration not stated)	-14.1%	-39.9%	/	-3.6%	-4.7%	/
N=Cc1c(O)n(-c2ccccc2)c(=O)n(-c2ccccc2)c1=O	-10.3%	-4.4%	8.0%	-3.4%	-0.6%	-3.2
C[C@]12CCC(=O)C[C@H]1CC[C@@H]1[C@@H]2CC[C@]2(C)[C@@H](O)CC[C@@H]12	/	/	20.8%	/	/	/
CC(C)(O)/C=C/C(=O)C(C)(O)C1C(O)CC2(C)C3CC=C4C(C=C(O)C(=O)C4(C)C)C3(C)C(=O)CC12C (configuration not stated)	0.0164µM*	0.0366µM*	/	0.146µM*	0.651µM*	-102.6*
COCCCNC(=O)c1c(N)n(Cc2ccco2)c2nc3ccccc3nc12	25.9µM*	?	?	-1.7%	-5.5%	-54.6*
COc1ccc(C2c3c(nc(C)[nH]c3=O)Oc3c2c(=O)oc2ccccc32)cc1 (configuration not stated)	-3.7%	-2.6%	0.0%	6.2%	-0.5%	-22.5
Cn1cc[n+](C)c1P(=S)(c1ccccc1)c1ccccc1	20.6µM*	10.3µM*	-14.4%	4.3%	-0.8%	2.1
CC(=O)OC(C)(C)/C=C/C(=O)[C@](C)(O)C1[C@H](O)C[C@@]2(C)C3CC=C4C(C[C@H](O)C(=O)C4(C)C)[C@]3(C)C(=O)C[C@]12C (some centres not stated)	0.0206µM*	0.0082µM*	?	0.0326µM*	?	-106.2*
CCCOC(=O)c1ccc(-[n+]2c(-c3ccccc3)cc(-c3ccccc3)cc2-c2ccccc2)cc1	1.16µM*	1.16µM*	-25.2%	11.6µM*	20.6µM*	-85.5*
COc1ccc(-n2nnnc2C(CCSC)N2CCC3(CC2)C(=O)NCN3c2ccccc2)cc1 (configuration not stated)	?	?	/	-17.4%	-8.7%	-15.6
CCCCn1c(=O)c(C(=O)Nc2ncccc2C)c(O)c2ccccc21	?	?	-13.8%	16.4µM*	23.1µM*	12.7
CCOC(=O)c1cc(-c2ccccc2)n(CCCC(=O)Nc2ccc(C)c(C)c2)c1C	3.66µM*	16.4µM*	/	/	/	/
COC(=O)c1c(N)n(Cc2ccc(OC)cc2)c2nc3ccccc3nc12	16.4µM*	?	?	-23.0%	-25.0%	-12.8
CO[C@H]1C=C2CCN(C)[C@H]2C2c3cc4c(cc3C(=O)O[C@@H]21)OCO4 (some centres not stated)	-4.4%	-14.8%	10.6%	10.6%	14.0%	10.0
CCCCCn1c(=O)c(C(=O)Nc2ccccc2C)c(O)c2ccccc21	2.2%	20.6%	?	9.4%	17.7%	19.6
COc1ccc(/C=N\N=C(N)N)cc1	16.4µM*	?	?	0.4%	-2.1%	-9.8
SMILES	TDP1 cell noCPT	TDP1 cell CPT	ELG1 DNA repair	HT1080 IDH1KD tx	HT1080-NT tox	IL1B secr inh
COc1ccc(CCNCc2ccc3c(c2)n(C)c(=O)n3C)cc1	-32.2%	?	/	/	/	/
CCOC(=O)C1(CCOc2ccccc2)CCN(Cc2ccccc2OC)CC1	14.6µM*	16.4µM*	?	-15.0%	?	?
COC(=O)C1(C(=O)OC)C[C@H](c2ccc(OC)cc2)N(Cc2ccccc2OC)[C@@H]1c1ccccc1	?	?	/	-6.8%	-0.1%	-21.3
CN1C2CCC1CC(OC(c1ccccc1)c1ccccc1N)C2 (configuration not stated)	?	?	/	?	-21.9%	-19.3
Cc1ccc(C(C#N)=Cc2ccc3c(c2)OCO3)cc1	11.6µM*	?	/	?	-6.1%	10.5
COCc1c(C(=O)N2CCC(c3ccccc3)CC2)cnn1-c1nccc(-c2cc(C)sc2C)n1	?	-11.2%[9.04 µM]	/	/	/	/
C[C@H](N)CN1CCc2ccc(Br)cc21	?	?	/	-16.0%	-1.9%	-14.4
Clc1ccc(C2N3CCCN23)c(Cl)c1 (configuration not stated)	-15.0%	-9.4%	16.2%	12.5%	?	-0.7
COc1ccc2c(c1OC)CN1CCc3cc4c(cc3[C@H]1C2)OCO4	13µM*	14.6µM*	-9.1%	-0.2%	-0.3%	-3.9
COC(=O)C1=C(c2ccc(F)cc2F)C[C@@H]2CC[C@H]1N2C(=O)NCc1ccco1	?	-8.4%	?	12.5%	-13.2%	2.9
COc1cccc2c1C(=O)c1c(O)c3c(c(O)c1C2=O)C[C@@](O)(C(=O)CO)C[C@@H]3O[C@H]1C[C@H](N)[C@H](O[C@@H]2CCCCO2)[C@H](C)O1	0.335µM*	0.188µM*	/	/	/	/
CCCSP(=O)(OCC)SCCC	-13.3%[92.5 µM]	6.0%[92.5 µM]	/	/	/	/
CCOc1cc(/C=C2\C(=O)NC(=O)N(CCc3ccc(F)cc3)C2=O)ccc1O	-20.1%	-13.7%	13.3%	4.2%	2.2%	21.6
CCCCN1CCC(O)(c2ccccc2)C(C(=O)c2ccccc2)C1 (configuration not stated)	2.91µM*	2.91µM*	-7.0%	-2.5%	0.3%	-10.6
